Measurements: the supplement of paper PMC11624193, “Coupling cellular drug-target engagement to downstream pharmacology with CeTEAM” (Nature Communications, 2024)
Structures can show the parent of a compound that is named as a salt. A number with no mark means an inactive call.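 Rule for the calls: active = log2 fold change beyond 2 SD from the library mean after excluding viability outliers; inactive = within 2 SD.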

Target: PARP1 L713F-nLuc biosensor (HCT116) (UniProt P09874)
Assay: PARP1 L713F-nLuc/akaLuc ratio relative to DMSO control (biosensor stabilization) (fold change); higher = more PARP1 biosensor stabilization (target engagement / stabilizer), active = hit call of the paper
Details: 24 h
[1] = stock concentration (mM; final µM = stock mM x 1): 2
[2] = stock concentration (mM; final µM = stock mM x 1): 9

PARP1 L713F-nLuc biosensor (HCT116), sequence (P09874 whole entry L713F, looked up): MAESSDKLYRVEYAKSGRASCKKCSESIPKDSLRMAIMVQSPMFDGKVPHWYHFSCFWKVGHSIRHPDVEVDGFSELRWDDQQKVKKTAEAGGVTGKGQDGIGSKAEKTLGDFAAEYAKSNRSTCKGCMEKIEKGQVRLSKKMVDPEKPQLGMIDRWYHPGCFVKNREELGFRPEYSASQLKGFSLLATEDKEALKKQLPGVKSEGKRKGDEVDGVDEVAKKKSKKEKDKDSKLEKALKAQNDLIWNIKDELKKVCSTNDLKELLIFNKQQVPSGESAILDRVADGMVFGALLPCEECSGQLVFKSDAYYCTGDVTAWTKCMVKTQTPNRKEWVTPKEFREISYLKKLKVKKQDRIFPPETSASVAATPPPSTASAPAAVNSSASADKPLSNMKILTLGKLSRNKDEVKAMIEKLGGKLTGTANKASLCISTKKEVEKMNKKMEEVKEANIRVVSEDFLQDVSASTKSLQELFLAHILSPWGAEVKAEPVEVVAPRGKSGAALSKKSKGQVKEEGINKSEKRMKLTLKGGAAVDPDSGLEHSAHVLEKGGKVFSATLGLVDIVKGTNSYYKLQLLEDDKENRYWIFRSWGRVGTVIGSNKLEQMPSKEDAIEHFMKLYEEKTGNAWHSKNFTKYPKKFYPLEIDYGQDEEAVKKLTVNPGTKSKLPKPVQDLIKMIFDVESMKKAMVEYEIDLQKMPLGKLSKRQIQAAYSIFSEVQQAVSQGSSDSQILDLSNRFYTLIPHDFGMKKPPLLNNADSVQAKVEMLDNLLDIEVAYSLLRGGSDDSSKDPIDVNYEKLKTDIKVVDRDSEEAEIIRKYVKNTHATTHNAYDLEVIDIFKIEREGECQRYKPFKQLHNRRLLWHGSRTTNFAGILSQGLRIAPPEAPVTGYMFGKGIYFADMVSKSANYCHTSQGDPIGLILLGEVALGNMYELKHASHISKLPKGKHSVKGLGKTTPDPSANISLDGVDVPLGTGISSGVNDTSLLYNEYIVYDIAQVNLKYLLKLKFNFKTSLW

| SMILES | PARP1 L713F-nLuc/akaLuc ratio [1] | PARP1 L713F-nLuc/akaLuc ratio [2] |
| --- | --- | --- |
| CCN(c1cc(-c2ccc(CN3CCOCC3)cc2)cc(C(=O)NCc2c(C)cc(C)[nH]c2=O)c1C)C1CCOCC1 [Tazemetostat (EPZ-6438)] | 1.21 | – |
| CN(C(=O)c1ccc(F)cc1C(F)(F)F)C1CCN(c2nnc(-c3ccnn3C)c3ccccc23)CC1 | 1.11 | – |
| CC(C)Cn1cnc2c(N)nc3ccccc3c21 [Imiquimod] | 1.02 | – |
| Cn1cc(-c2cnn3c(N)c(Br)c([C@@H]4CCCNC4)nc23)cn1 | 2.66 | – |
| CNC(=O)c1ccc(-c2cnc3ncc(Cc4ccc5ncccc5c4)n3n2)cc1F | 0.95 | – |
| CCc1cc(O)c(F)cc1-c1ccc2c(-c3nc4c([nH]3)CN(C3CCN(C)CC3)CC4)n[nH]c2c1 [JAK-IN-5 (hydrochloride)] | 0.581 | – |
| COc1cc2c(N3CCN(C(=O)Nc4ccc(OC(C)C)cc4)CC3)ncnc2cc1OCCCN1CCCCC1 [Tandutinib (MLN518)] | 1.73 | – |
| CCc1c(N(CC)C2CCOCC2)cc2oc(C3CCN(C(C)C)CC3)cc2c1C(=O)NCc1c(C)cc(C)[nH]c1=O | 0.847 | – |
| N[C@@H]1[C@@H](O)[C@H](O[C@@H]2O[C@H](CO)[C@@H](O)[C@H](O)[C@H]2N)[C@@H](CO)O[C@H]1O [Chitosan oligosaccharide] | – | 0.65 |
| CCn1cc(C(=O)O)c(=O)c2cc(F)c(N3CCNCC3)nc21 [Enoxacin (hydrate)] | – | 0.596 |
| C=CC(=O)Nc1cc2c(Nc3ccc(F)c(Cl)c3)ncnc2cc1OCCCN1CCOCC1 [Canertinib (CI-1033)] | 1.01 | – |
| Cc1nn(C)c(COc2ccc(N3CCN(S(=O)(=O)N(C)C)CC3)cc2)c1-c1cccc2c(CCCOc3cccc4ccccc34)c(C(=O)O)n(CCN3CCOCC3)c12 | 1.04 | – |
| COc1cc2/c(=N/c3ccc(Br)cc3F)nc[nH]c2cc1OCC1CCN(C)CC1 [Vandetanib (ZD6474)] | 0.748 | – |
| Cn1cc(C[C@@H](N)C(=O)O)c2ccccc21 [Indoximod (NLG-8189?] | 0.857 | – |
| Cc1cc(C)c(CNC(=O)c2cc(-c3ccc(CN4CCOCC4)cc3)cc3c2cnn3C2CCCC2)c(=O)[nH]1 | 1.45 | – |
